From PubChem
The full list was thinned out, with hits kept by preference.
Dicer inh: inhibitors of Dicer pre-microRNA processing, primary screen, biochemical, cat-ELCCA, chemiluminescence; Endoribonuclease Dicer (Homo sapiens), Q9UPY3; cat-ELCCA pre-miR-21 Dicer processing; stronger effect = higher value; z-score at 25 µM; 47,000 compounds, 6% hits; in the data active = z-score above about 3, passing the limit was not always enough;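 note: plate controls were vehicle for no effect and no enzyme for full effect; higher signal means more uncleaved substrate so more Dicer inhibition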
* hit, by the source's call.

SMILES	Dicer inh
COC(=O)CSC1=C(C#N)C(=O)NC(c2ccc(OC)c(OC)c2)S1 (configuration not stated)	1.3
CC1(C)COC(c2ccccc2COC(=O)c2ccc(C(C)(C)C)cc2)=N1	-0.15
O=C(NCc1c(Cl)cc(C(F)(F)F)cc1Cl)c1ccc(C(F)(F)F)cc1	-1.2
CC(C)c1c(O)nc(SCC(=O)N2CCc3ccccc32)n(-c2ccccc2)c1=O	-1.1
CS/C(=N\S(=O)(=O)c1ccccc1)N1CCCCC1	0.88
CC(C)S[C@@H]1O[C@H](CO)[C@@H](O)[C@H](O)[C@H]1O	-0.14
CC(C)N(Cc1ccccc1)C(=O)Nc1cc(Cl)cc(Cl)c1	-1.2
O=C1CC(c2cccs2)CC2=C1C1c3ccccc3C(=O)N1c1ccccc1N2 (configuration not stated)	2.2
Cc1nn(C(=O)c2ccccc2)c(C)c1Sc1nnnn1-c1ccccc1	-1.5
CSCCC(NC(=O)c1ccc(C(F)(F)F)cc1)C(=O)NN (configuration not stated)	-0.55
Cc1cc(C)n2nc(C(=O)N3CCOCC3)nc2n1	4.4*
COc1cccc(OC)c1C(=O)Oc1ccc2c(=O)c(Oc3ccccc3Br)coc2c1	2.5
O=C(O)C1CC(=O)N(Cc2ccc(F)cc2)C1 (configuration not stated)	0.24
CCCCc1c(C)nc2nc(C)[nH]n2c1=O	-0.69
Cn1c(=O)c2c(nc(NC3CCCCC3)n2Cc2ccccc2)n(C)c1=O	3.6*
COc1ccc(Cl)cc1-c1nc2ccc(OC(C)=O)cc2c(=O)o1	-1.1
O=C(c1ccco1)N(CCN(C(=O)c1ccco1)c1ccccc1)c1ccccc1	-1.9
O=C(CCCN1CCN(c2ccccn2)CC1)c1ccc(F)cc1	1.2
CCOc1cc(C2C(C(=O)OCc3ccc(OC)cc3)=C(C)NC3=C2C(=O)CCC3)ccc1O (configuration not stated)	0.46
O=C(Nc1cccc(O)c1)C1CC(c2cccc(Br)c2)=NO1 (configuration not stated)	0.55
C=CCN1C(=O)C(O)(CC(=O)c2cc(OC)ccc2OC)c2cc(Br)ccc21 (configuration not stated)	3.5*
CNc1ccc(Br)cc1C(O)c1ccccc1 (configuration not stated)	3.4*
CC1CCN(C(=O)Cn2nnc3sc4c(c3c2=O)CCC(C)C4)CC1 (configuration not stated)	3*
COCCCNC(=O)/C(C#N)=C/N(C)C	-0.03
NCCNc1cccc2c(S(=O)(=O)O)cccc12	-1.6
SMILES	Dicer inh
CCc1c(C)sc(NC(=O)c2cc3n(n2)C(C(F)(F)F)CC(c2ccco2)N3)c1C#N (configuration not stated)	4*
Cc1ccc(C)n1-c1ccc(-n2c(C)ccc2C)cc1	-0.06
CC1c2ccsc2CCN1S(=O)(=O)c1ccc(Cl)s1 (configuration not stated)	-0.75
COc1ccc(-c2cc3ncc(-c4ccc(OC)c(OC)c4)c(N)n3n2)cc1	-0.09
CC(C(=O)NNC(=S)NCC1CC1)n1nnc(N2CCOCC2)n1 (configuration not stated)	3.9*
CCCCN1C(=O)C2(/C(=C(/O)c3ccc(OC)cc3)C(=O)C(=O)N2CCOC)c2ccccc21 (configuration not stated)	3.7*
Cc1cc(F)ccc1S(=O)(=O)N(C(=O)c1ccncc1)c1ccc2oc(=O)sc2c1	6.5*
CSc1sc(-c2ccnc(SCCS(=O)(=O)c3ccc(Cl)cc3)n2)c(-c2ccccc2)c1C#N	1.9
Cc1cccc2[nH]c(SCc3cc4c(cc3Cl)OCO4)nc12	0.52
CC1C/C(=N\Nc2cc(Cl)cc(Cl)c2)c2cc(Cl)ccc2S1 (configuration not stated)	1.4
COc1ccc(NC(=O)c2ccc([N+](=O)[O-])o2)cc1Cl	3.2*
CCOC(=O)/C(C#N)=C/Nc1cnc(N(C)C)c(C(F)(F)F)c1	0.71
N#CCSc1nnc(-n2cccc2)s1	-0.71
Cc1ccc(-c2nc(=O)c3ccccc3o2)cc1	1.6
N#Cc1c(-c2ccc(Cl)cc2)nc(SCc2ccccc2)[nH]c1=O	1.2
Cc1ccc(NC(=S)NN=C2CCCCCC2)c(C)c1	0.68
CN(CCOC(=O)c1cccs1)C(C)(C)C	0.76
O=C(/C=C/OC(=O)c1ccc(Cl)cc1)c1ccc(Cl)cc1	0.32
CCOC(=O)C1=C(C)NC2=C(C(=O)CC(c3ccccc3)C2)C1c1cccc(Br)c1 (configuration not stated)	5.4*
Cn1c(=O)c2c(nc(NCc3ccccc3)n2Cc2ccccc2)n(C)c1=O	1.2
Cn1c(SCC(=O)c2c[nH]c3ccccc23)nnc1-c1ccco1	1.8
CCCCCCCC/C=C\CCCCCCCC(=O)NCCc1ccc(O)c(O)c1	1.1
c1cnc2c(SCc3cn4ccccc4n3)cccc2c1	0.04
CCOC(=O)Nc1c(C(=O)OCC)[nH]c2ccc(F)cc12	2.8
Cc1ccc(N2C(=O)c3ccccc3C2C(=O)c2ccc(C)cc2O)cc1 (configuration not stated)	12*
SMILES	Dicer inh
Brc1cccc2c1NC(c1ccncc1)C1CC=CC21 (configuration not stated)	-0.45
O=C(c1ccco1)c1cn(CCOc2ccccc2F)c2ccccc12	0.45
Cc1cccc(C(c2c[nH]c3ccccc23)c2c[nH]c3ccccc23)c1O	1.2
O=[N+]([O-])c1cccnc1Oc1ccc(OCc2ccccc2)cc1	-1.6
O=C(COC(=O)c1ccccc1-c1ccccc1)c1ccccc1	2.1
Nc1ccc(-c2nnc(Nc3ccccc3C(F)(F)F)s2)cc1	3.6*
